A selection: hits, their analogues and other compounds. The true share with any hit is near 21%.
MRP resist rev – reversal of MRP1-mediated doxorubicin resistance, primary screen, H69AR cells, doxorubicin co-treatment; H69AR cells + 2 uM doxorubicin, CellTiter-Glo, 72 h; differential viability (reversal), % at 10 µM; 85,000 compounds, 0.04% hits; AID 602, 2007;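 active means viability drop by adding the cancer drug above about 55%, with treated viability meeting a 40% cutoff, limit read from the data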;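 further: viability without doxorubicin minus viability with 2 µM doxorubicin for each compound; larger differential means the compound sensitizes cells more to doxorubicin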
MRP-1 activ – H69AR viability gain despite doxorubicin, primary screen, MRP-1 activator project, H69AR cells, CellTiter-Glo; viability rescue; viability increase, % at 10 µM; 140,000 compounds, 0.61% hits; AID 799, 2007;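 active means viability gain under doxorubicin at or above a set limit, the compound median plus 3 SD, cut at about 4.7% in these data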;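 further: MRP-1 overexpressing cells given doxorubicin 25 µM after compound pretreatment; 18-22 h compound pretreatment then 72 h with doxorubicin before readout; 0% = doxorubicin-only wells and 100% = vehicle-treated cells without doxorubicin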
CYP2C19 act – human CYP2C19 activators, primary screen, biochemical, luminescence; Cytochrome P450 2C19 (Homo sapiens), P33261; recombinant CYP2C19, luciferin-H EGE luminescence; stronger effect = higher value; 0 = fully inhibited enzyme, 1 = untreated enzyme; activation factor at 5 µM; 96,000 tested, under 10 active; AID 1025, 2008;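 active means activation factor of at least 2 at 5 µM in the primary screen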;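 further: 0 = wells with 2.5 mM tranylcypromine and 1 = vehicle-only wells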
Target sequence (P33261 whole entry, looked up): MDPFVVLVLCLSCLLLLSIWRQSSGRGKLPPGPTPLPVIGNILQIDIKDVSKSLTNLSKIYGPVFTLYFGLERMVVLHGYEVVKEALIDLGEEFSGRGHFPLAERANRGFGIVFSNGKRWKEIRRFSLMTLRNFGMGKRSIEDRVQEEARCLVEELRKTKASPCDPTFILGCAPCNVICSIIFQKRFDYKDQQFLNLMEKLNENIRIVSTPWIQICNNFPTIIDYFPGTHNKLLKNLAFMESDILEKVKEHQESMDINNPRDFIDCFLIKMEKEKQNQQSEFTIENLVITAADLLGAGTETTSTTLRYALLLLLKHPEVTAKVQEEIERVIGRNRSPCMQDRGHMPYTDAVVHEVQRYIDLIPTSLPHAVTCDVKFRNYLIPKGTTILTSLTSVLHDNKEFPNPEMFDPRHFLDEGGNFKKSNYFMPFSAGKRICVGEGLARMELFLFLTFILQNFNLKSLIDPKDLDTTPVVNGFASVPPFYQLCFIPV
CYP2C19 inhib – blockers of cytochrome P450 2C19 activity – biochemical, luminescence, ADME assay, primary screen. P33261. inhibition, % at 5 µM. CYP2C19 Supersomes, luciferin-H EGE luminescence, 30 min. 96,000 compounds, 21% hits;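 active means CYP2C19 inhibition above a set limit at 5 µM in the primary screen, cut at about 50% in these data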;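 further: plate controls were negative control wells for no effect and 2.5 mM tranylcypromine positive control for full effect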
CYP2C9 activ – human CYP2C9 activators, primary screen, biochemical, luminescence | Cytochrome P450 2C9 (Homo sapiens), P11712 | 96,000 compounds, 1.4% hits | recombinant CYP2C9, luciferin-H conversion; stronger effect = higher value; factor 1 = untreated enzyme, 0 = blocked | activation factor at 5 µM;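 active means activation factor of 2 or more for CYP2C9 at a 5 µM dose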;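 further: 0 = sulfaphenazole-blocked wells and 1 = vehicle-only wells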
CYP2C9 inhib – blockers of cytochrome P450 2C9 activity – biochemical, luminescence, ADME assay, primary screen | P11712 | CYP2C9 Supersomes, luciferin-H conversion | inhibition, % at 5 µM | 96,000 compounds, 20% hits | AID 777, 2007;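 active means blocking of liver enzyme CYP2C9 beyond about 50% at 5 µM, limit read from the data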
* hit, by the source's call.

`FC(F)(F)c1cccc(Cn2nnnc2-c2cc(Cl)cc(Cl)c2)c1` gave MRP-1 activ -4.5, CYP2C19 act 0.1, CYP2C19 inhib 89.4*, CYP2C9 activ 0.4 and CYP2C9 inhib 61.9*.
Screening CCN1C(=O)c2cccc3c(S(=O)(=O)Nc4ccccc4OC)ccc1c23 returned MRP resist rev -6.0, MRP-1 activ -2.0, CYP2C19 act 0.4, CYP2C19 inhib 61.4*, CYP2C9 activ 0 and CYP2C9 inhib 98.8*.
Screening CCCCCNc1nc2ccccc2nc1NS(=O)(=O)c1cccs1 returned MRP resist rev 2.2, MRP-1 activ 0.6, CYP2C19 act 1, CYP2C19 inhib 4.2, CYP2C9 activ 0.3 and CYP2C9 inhib 68.3*.
Screening CCC(C)(C(=O)NC1CCCC1)N(Cc1cccs1)C(=O)c1ccc2c(c1)OCO2 (stereo unspecified) returned MRP-1 activ -2.5.
For N/C(=N\OC(=O)c1cccs1)c1ccccc1 the results were MRP-1 activ -3.5.
`O=C(OCCN(C1=NS(=O)(=O)c2ccccc21)c1ccc(Cl)cc1)c1ccco1` gave MRP resist rev 44.9, MRP-1 activ -5.2, CYP2C19 act 0.1, CYP2C19 inhib 86.4*, CYP2C9 activ 0.2 and CYP2C9 inhib 85.0*.
For CC(=O)Nc1ccc(C(=O)CSc2nnc3scc(-c4ccccc4)n23)cc1 the results were MRP resist rev -19.0, MRP-1 activ -0.5, CYP2C19 act 0.7, CYP2C19 inhib 33.8, CYP2C9 activ 0.4 and CYP2C9 inhib 58.2*.
Cc1cc(C(=O)N2CCN(Cc3ccc4c(c3)OCO4)CC2)on1 was read as MRP resist rev 9.2 and MRP-1 activ -1.1.
Screening COc1ccc(OCC(=O)Nc2cccc(C(=O)Nc3ccccc3C(=O)O)c2)cc1 returned MRP-1 activ -1.2.
Screening CC(C)CC(=O)NNC(=O)C(C)C returned MRP-1 activ -1.6.
Screening Cc1cc(=O)oc2cc(OCC(=O)N3CCOCC3)ccc12 returned MRP resist rev -4.0 and MRP-1 activ -0.2.
For Cc1cccc(NS(=O)(=O)c2cccs2)c1 the results were MRP resist rev 14.7, MRP-1 activ -0.4, CYP2C19 act 0.1, CYP2C19 inhib 93.4*, CYP2C9 activ 0.8 and CYP2C9 inhib 20.2.
Screening COc1ccc(N2CCN(C(=O)C3CCC(Cn4c(=S)[nH]c5ccccc5c4=O)CC3)CC2)cc1 (stereo unspecified) returned MRP resist rev -7.0, MRP-1 activ 0.2, CYP2C19 act 0.2, CYP2C19 inhib 83.3*, CYP2C9 activ 0.2 and CYP2C9 inhib 81.2*.
`CCOC(=O)C1CCN(C(=O)CCc2c(C)nc3cc(-c4ccccc4)nn3c2C)CC1` gave MRP resist rev -6.6, MRP-1 activ -3.2, CYP2C19 act 0.7, CYP2C19 inhib 31.8, CYP2C9 activ 0.6 and CYP2C9 inhib 35.8.
For Cc1nc2ccccc2c(=O)n1NC(=O)COc1ccccc1 the results were MRP resist rev 7.8, MRP-1 activ -0.3, CYP2C19 act 0.9, CYP2C19 inhib 6.3, CYP2C9 activ 0.5 and CYP2C9 inhib 47.1.
`COc1ccccc1N(C(=O)c1ccncc1)c1nc(-c2ccc([N+](=O)[O-])cc2)cs1` gave MRP-1 activ -1.5.
For Cc1cc(NC(=O)c2ccc3c(c2)OCO3)ccc1NC(=O)c1ccco1 the results were MRP resist rev 16.8 and MRP-1 activ 1.8.
Screening O=C(COc1ccccc1-c1ccccc1)NCc1cccc(Cl)c1 returned MRP-1 activ -2.1.
`COc1cc2c(cc1OC)C(C)N(C(=O)C1COc3ccccc3O1)CC2` (stereo unspecified) gave MRP resist rev -7.4, MRP-1 activ -3.9, CYP2C19 act 0.2, CYP2C19 inhib 79.6*, CYP2C9 activ 0.4 and CYP2C9 inhib 57.4*.
Screening O=[N+]([O-])/C(C(Cl)=C(Cl)Cl)=C(\Nc1ccc(F)cc1)n1cncn1 returned MRP resist rev 8.5, MRP-1 activ -1.4, CYP2C19 act 0.8, CYP2C19 inhib 17.0, CYP2C9 activ 0.6 and CYP2C9 inhib 42.0.
For Cc1c(F)cccc1NC(=O)CSCC(=O)Nc1ccccc1 the results were MRP resist rev 3.0, MRP-1 activ -0.2, CYP2C19 act 0.4, CYP2C19 inhib 56.0*, CYP2C9 activ 0.4 and CYP2C9 inhib 55.9*.
For CCCC1CC(C)(C(=O)CSc2n[nH]c(-c3ccccc3)n2)OC1=O (stereo unspecified) the results were MRP resist rev 1.0, MRP-1 activ -0.2, CYP2C19 act 0.5, CYP2C19 inhib 49.7, CYP2C9 activ 0.6 and CYP2C9 inhib 42.2.
Cc1ccc(S(=O)(=O)N2CCN(Cc3cc(C(C)C)ccc3O)CC2)cc1 was read as MRP resist rev -13.5, MRP-1 activ -1.4, CYP2C19 act 0.7, CYP2C19 inhib 27.7, CYP2C9 activ 0.5 and CYP2C9 inhib 51.4*.
Cn1[nH]c(=O)c2ccccc2c1=O was read as MRP resist rev 6.0, MRP-1 activ 0.4, CYP2C19 act 1.2, CYP2C19 inhib -20.5, CYP2C9 activ 1.1 and CYP2C9 inhib -12.1.
For COc1ccc(S(=O)(=O)NCC(c2cccnc2)N2CCN(c3ccccc3OC)CC2)cc1C (stereo unspecified) the results were MRP resist rev -4.0, MRP-1 activ -1.4, CYP2C19 act 0.3, CYP2C19 inhib 73.5*, CYP2C9 activ 0.6 and CYP2C9 inhib 43.0.
Screening CC(=O)Nc1ccc(S(=O)(=O)Oc2cccc(N3C(=O)C4CC=CCC4C3=O)c2)cc1 (stereo unspecified) returned MRP-1 activ 0.0, CYP2C19 act 0.6, CYP2C19 inhib 42.7, CYP2C9 activ 0.4 and CYP2C9 inhib 58.6*.
CCN1C(=O)C(CC(=O)Nc2ccc(OC)cc2)N(Cc2ccc3c(c2)OCO3)C1=S (stereo unspecified) was read as MRP-1 activ -4.4.
Cc1ccc(NS(=O)(=O)c2ccc3c(c2)c(=O)n(C)c(=O)n3C)cc1F was read as MRP resist rev 4.3, MRP-1 activ -1.8, CYP2C19 act 0.1, CYP2C19 inhib 94.1*, CYP2C9 activ 0.1 and CYP2C9 inhib 92.0*.
N=c1c2c(-c3ccccc3)c(-c3ccccc3)n(Cc3ccccc3)c2ncn1CCCn1ccnc1 was read as MRP resist rev 0.3, MRP-1 activ -5.1, CYP2C19 act 0.2, CYP2C19 inhib 81.6*, CYP2C9 activ 0.4 and CYP2C9 inhib 58.3*.
